miR-21 reporter = qHTS Assay for Modulators of miRNAs and/orActivators of miR-21; Potency, µM (doses to about 38.3 µM), without a hit: top-dose activity change, positive = activation, actives largely listed as activators; HeLa miR-21 FLuc reporter, luciferase, 48 h; 340,000 tested, under 10 active;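 note: % of control where 0% means no effect; miR-21 action dims this reporter so a rising signal means less miR-21 action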
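Compounds were titrated across several concentrations (up to approximately 40 uM) and incubated 48 hours with HeLa miR-21-FLuc reporter cells (miR-21 target sequence downstream of FLuc, endogenous miR-21). Readout was firefly luciferase luminescence after lytic detection reagent.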
Sfp PPTase inh = qHTS Assay for Inhibitors of Bacillus subtilis Sfp phosphopantetheinyl transferase (PPTase); 4'-phosphopantetheinyl transferase ffp (Bacillus subtilis), Q9F4F7; AID 1490, 2009; hit rate 3.5% among 310,000; Biochemical Sfp PPTase activity, qHTS; Potency, µM, for inactives: largest response in the series, negative = inhibition, most hits filed as inhibitors;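 note: the enzyme is Sfp with the accession as filed and its product quenches rhodamine fluorescence; potency is the fitted concentration of half-maximal effect; 0% = enzyme reaction without inhibitor and -100% = no enzyme wells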
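Buffer: 50 mM Hepes-Na pH 7.6, 10 mM MgCl2, 0.01% Nonidet P-40, 0.01% BSA. Enzyme 15 nM, pre-exposed to compound 15 min; substrates then added and fluorescence change tracked over 30 min.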
ALDH1A1 block = qHTS Assay for Inhibitors of Aldehyde Dehydrogenase 1 (ALDH1A1). Aldehyde dehydrogenase 1A1 (Homo sapiens), P00352. Purified ALDH1A1, NADH fluorescence, propionaldehyde substrate. Potency, µM (top dose mostly 75.3 µM), for the others: top-dose activity, negative = inhibition, most hits filed as inhibitors. hit rate 7.3% among 220,000; active = well fitted inhibition curve with a large enough effect, not every such curve was filed as active; inconclusive = small, poorly fitted or top-dose-only effect, or another doubt; inactive = no such curve, though single readings can be large or run the other way;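 note: potency is the fitted concentration of half-maximal effect; plate controls were no enzyme wells and a reference inhibitor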
Target sequence (P00352 whole entry, looked up): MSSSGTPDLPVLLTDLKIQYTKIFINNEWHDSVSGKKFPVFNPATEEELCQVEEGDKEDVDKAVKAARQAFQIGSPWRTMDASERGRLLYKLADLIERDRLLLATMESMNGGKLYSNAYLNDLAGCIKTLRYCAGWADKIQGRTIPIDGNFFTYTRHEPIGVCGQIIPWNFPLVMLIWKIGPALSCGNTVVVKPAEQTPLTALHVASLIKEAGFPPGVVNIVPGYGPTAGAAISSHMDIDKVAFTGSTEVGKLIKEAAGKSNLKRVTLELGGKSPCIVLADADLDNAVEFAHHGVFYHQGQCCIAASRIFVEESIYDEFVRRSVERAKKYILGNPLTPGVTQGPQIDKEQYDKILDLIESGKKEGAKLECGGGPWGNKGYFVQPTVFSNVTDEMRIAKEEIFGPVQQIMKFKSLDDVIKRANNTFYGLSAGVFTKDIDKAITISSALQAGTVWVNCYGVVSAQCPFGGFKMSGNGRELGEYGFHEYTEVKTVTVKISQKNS
LMNA splice mod = qHTS Assay for Modulators of Lamin A Splicing. HeLa LMNA splicing GFP/RFP minigene ratio, 48 h. Potency, µM (series often up to 46.1 µM), for the others: at the top dose ratio change, negative = inhibition, actives largely listed as inhibitors. hit rate 0.01% among 200,000; active = well fitted inhibition curve with a large enough effect in the signal ratio, with a control signal flat, not every such curve was filed as active; inconclusive = small, poorly fitted or top-dose-only effect, or effect the other way, or a change in a side signal; the % refers to the signal ratio; note: potency is the fitted concentration of half-maximal effect; % is set by controls: 0 for no effect and ±100 for the full control effect
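S3 HeLa stable clones carrying a lamin A-EGFP splicing minigene plus DsRed2 were seeded at 600 cells/well in Opti-MEM with 2% FBS, pin-dosed and incubated 48 h at 37°C. Acumen cytometry (488 nm) gave the GFP/RFP total-intensity ratio.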
JMJD2E inh = qHTS Assay for Inhibitors of Human Jumonji Domain Containing 2E (JMJD2E). JMJD2E catalytic domain, FDH-coupled NADH fluorescence (FDH is formaldehyde dehydrogenase). AID 2147, 2009. Lysine-specific demethylase 4E (Homo sapiens), B2RXH2. Potency, µM (top dose mostly 57.1 µM), inactives show at the highest dose activity change, negative = inhibition, actives largely listed as inhibitors. hit rate 1.6% among 230,000; active = well fitted inhibition curve with a large enough effect, not every such curve was filed as active; inconclusive = small, poorly fitted or top-dose-only effect, or another doubt; inactive = no such curve, though single readings can be large or run the other way;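 note: potency is the fitted concentration of half-maximal effect; 0% = wells with enzyme and -100% = buffer wells without enzyme; nearly all actives have a fitted effect of over 50% in size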
Target sequence (B2RXH2 1-337 limits assumed): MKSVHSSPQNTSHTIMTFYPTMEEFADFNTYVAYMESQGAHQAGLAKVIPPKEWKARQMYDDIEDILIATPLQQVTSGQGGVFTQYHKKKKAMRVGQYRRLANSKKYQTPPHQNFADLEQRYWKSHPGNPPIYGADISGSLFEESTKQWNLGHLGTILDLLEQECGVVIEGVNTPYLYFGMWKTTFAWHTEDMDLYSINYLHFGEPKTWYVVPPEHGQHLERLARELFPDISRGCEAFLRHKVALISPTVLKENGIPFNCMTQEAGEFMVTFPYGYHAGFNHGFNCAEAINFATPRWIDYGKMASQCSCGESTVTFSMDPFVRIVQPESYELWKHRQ
G9a block = qHTS Assay for Inhibitors of Histone Lysine Methyltransferase G9a. Histone-lysine N-methyltransferase EHMT2 (Homo sapiens), Q96KQ7. G9a H3K9 monomethylation, AlphaScreen, 2 h. Potency, µM (titrated, usually from 102 µM), for the others: at the highest dose activity, negative = inhibition, hits mostly inhibitors. hit rate 8.8% among 350,000; note: potency is the fitted concentration of half-maximal effect; % is set by controls: 0 for no effect and ±100 for the full control effect; nearly all actives have a fitted effect of over 75% in size
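Chemiluminescent proximity detection of H3K9 monomethylation, read after 10 min bead incubation in the dark. Reaction: 20 nM G9a, 500 nM biotin-H3K9 peptide, 20 uM SAM cofactor, 2 h, room temperature, following 15 min enzyme-compound preincubation.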
Numbers without * were called inactive; ? = inconclusive; nt = no result shown; [ ] = another dose, or the depositor's remark. Rows were chosen to be rich in hits. Some 13% of all compounds tested hit in one or more screens of this group. Unless noted, calls come from the whole dose curve; as a rule, active = well fitted curve in the direction sought with a large enough effect; inconclusive = small, poorly fitted or top-dose-only effect, or another doubt; inactive = no such curve, though single readings can be large; an effect the other way counts as inactive or inconclusive.

SMILES	miR-21 reporter	Sfp PPTase inh	ALDH1A1 block	LMNA splice mod	JMJD2E inh	G9a block
O=c1c2c3n(c(=S)nc2[nH]n1-c1ccccc1)CCCCC3	-4.9%	-11.2%	?	-9.5%	-4.7%	50.1µM*
N=c1n(CC(=O)c2ccc([N+](=O)[O-])cc2)c2ccccc2n1Cc1ccccc1	-11.9%	?	-11.1%	-9.6%	?	44.7µM*
O=C(O)c1cccnc1Cl	1.0%	11.0%	-4.9%	?	0.2%	?
Cc1ccc(C(=O)N2CCN(Cc3ccc4c(c3)OCO4)CC2)o1	-4.6%	6.7%	9.0%	-2.2%	3.0%	7.0%[59 µM]
CCOC(=O)c1cc(S(=O)(=O)NCc2ccc(C)cc2)[nH]n1	-3.3%	nt	nt	2.0%[46 µM]	nt	5.62µM*
Oc1cc(Br)ccc1C=Nc1ccc(N2CCCCC2)cc1	0.1%	-19.1%	-1.2%	nt	-12.3%	44.7µM*
Cc1ccc2c(c1)N(C(=O)c1ccc(F)cc1)C(C)(C)CC2(C)c1ccccc1 (stereo not drawn)	15.5%	nt	nt	nt	nt	-1.0%[59 µM]
Cc1ccc(-c2nc(CS(=O)CC(=O)NC3CCCCC3)c(C)o2)cc1 (stereo not drawn)	-4.0%	2.6%	nt	nt	nt	?
CC1(c2ccc(OC(F)F)cc2)NC(=O)N(CC(=O)Nc2ccc(N3CCCCC3)cc2)C1=O (stereo not drawn)	nt	nt	nt	nt	nt	7.08µM*
CC(=O)N1c2ccc(S(=O)(=O)N3CCCCCC3)cc2CC1C(=O)NCc1ccccc1 (stereo not drawn)	0.2%	nt	nt	-4.8%[46 µM]	nt	6.8%[59 µM]
COc1ccc(O)c(-c2c(-c3ccc(Cl)cc3)n[nH]c2C)c1	14.7%	-21.4%	-1.4%	?	-5.1%	25.1µM*
CCC(C)c1ccccc1OCCCCN1CCCC1 (stereo not drawn)	-1.5%	13.7%	-4.6%	-0.5%	?	?
Cc1ccc(O)c(N=Nc2ccc(S(=O)(=O)N3CCCC3)cc2)c1	-18.8%	5.0%	nt	nt	-6.5%	8.91µM*
COc1ccccc1N=Nc1ccc(O)c2ncccc12	4.3%	1.2%	nt	nt	nt	44.7µM*
Cc1c(C)[n+](=O)c(-c2ccco2)c(C)n1[O-]	-0.4%	-0.6%	25.1µM*	1.4%	-16.2%	2.0%
CCCN1C(=O)/C(=C/c2ccc(C)s2)NC1=S	-17.9%	7.2%	8.91µM*	-7.1%	6.3%	?
C=CCn1c(-c2cccc3ccccc23)n[nH]c1=S	6.9%	6.6%	5.4%	-14.1%	-11.4%	?
Cc1ccc(C)c(C(=O)CSc2n[nH]c(C)n2)c1	-12.8%	79.4µM*	?	5.2%	?	7.08µM*
COc1ccc(Cl)cc1NC(=O)N1CCN(Cc2cc(=O)n3nc(-c4ccccc4)sc3n2)CC1	-1.1%	nt	nt	3.7%[46 µM]	nt	7.6%[59 µM]
C=CCn1c(C(C)NC(=O)c2ccccc2C)n[nH]c1=S (stereo not drawn)	-5.0%	-0.6%	7.6%	3.8%	-3.1%	20µM*
CC(C)=CCC/C(C)=C/CC/C(C)=C/CSc1ccccc1C(=O)O	nt	nt	3.8%	?	-0.1%	22.8%[12.7 µM]
COc1ccc(N2CC(C(=O)N/N=C/c3cc([N+](=O)[O-])ccc3O)CC2=O)cc1 (stereo not drawn)	-1.4%	25.8%	?	nt	25.1µM*	-37.0%
COc1ccc(C(=O)/C=C/c2ccccc2)c(OC)c1	16.1%	-1.2%	-10.5%	nt	-9.1%	15.0%[59 µM]
CC[n+]1c(/C=C/Nc2ccccc2)sc2ccccc21	7.5%	-18.4%	-2.8%	?	-2.8%	7.94µM*
COc1cc(C2Nc3ccc4ncccc4c3C3=C2C(=O)CCC3)ccc1O (stereo not drawn)	-8.6%	-14.5%	10.0%	?	-27.0%	50.1µM*
SMILES	miR-21 reporter	Sfp PPTase inh	ALDH1A1 block	LMNA splice mod	JMJD2E inh	G9a block
CNc1ccccc(-c2ccc3ccccc3n2)c1=O	-45.8%	56.2µM*	3.1%	?	-2.1%	89.1µM*
COc1ccccc1-c1ccc(/C=C2/C=C(CC(C)C)OC2=O)o1	-7.6%	50.1µM*	?	?	?	10µM*
CC1(C)Cc2nc(NC3CCCCC3)c(C#N)cc2CO1	-3.4%	17.5%	?	nt	-0.1%	-2.9%
Cc1ccc(O)c(C=Nc2cc(C)ccc2O)c1	-1.0%	-8.3%	-4.1%	?	20µM*	-17.4%[59 µM]
CSc1nc2c(cc1C#N)CCCCC2	-4.3%	2.9%	-1.1%	-8.4%	0.2%	-5.6%[59 µM]
CC1CCN(S(=O)(=O)c2ccc3c(c2)N(CC(=O)NCCN2C(C)CCCC2C)C(=O)CS3)CC1 (stereo not drawn)	-3.1%	-1.8%	nt	nt	nt	nt
COc1ccc(CC(=O)n2[nH]c(=O)ccc2=O)cc1OC	-3.1%	3.55µM*	nt	nt	3.5%	1.12µM*
COc1ccc(N2CC(C(=O)Nc3ccc([N+](=O)[O-])cc3Br)CC2=O)cc1 (stereo not drawn)	0.6%	5.0%	nt	nt	nt	?
O=C(Cc1ccccc1)Nc1cccc(-c2cn3cccnc3n2)c1	-35.5%	nt	nt	-16.6%[46 µM]	nt	-11.0%[59 µM]
CC1=C(C(=O)O)N2C(=O)C(NC(=O)C(N)C3=CCC=CC3)C2SC1 (stereo not drawn)	nt	-74.7%	-11.3%	nt	?	nt
CCOC(=O)c1cc(C)sc1/N=C/C1C(=O)CC(C)(C)CC1=O	-2.7%	0.2%	12.6µM*	-2.1%	10.6%	18.8%[59 µM]
CCN(CC)S(=O)(=O)c1ccc(N2CCOCC2)c(NS(=O)(=O)c2ccc(OC)cc2)c1	0.3%	14.0%	nt	nt	1.1%	0.0%
CCC1CCCCN1C(=S)NC(=O)c1cc(S(=O)(=O)N2CCOCC2)ccc1C (stereo not drawn)	-1.1%	0.6%	nt	nt	-4.9%	44.7µM*
O=c1/c(=C\c2ccc(O)cc2)sc2nc(-c3ccccc3)c(-c3ccccc3)n12	-0.9%	-15.8%	nt	nt	-3.1%	?
O=C(c1cccs1)[C@@H]1[C@@H]2C(=O)N(Cc3ccc4c(c3)OCO4)C(=O)[C@@H]2C2c3ccccc3C=CN21 (stereo partly drawn)	-3.7%	-2.6%	14.1µM*	7.6%	-14.2%	?
Cc1ccc(C)c(-n2nnnc2SCC(=O)c2ccc3c(c2)NC(=O)CO3)c1	-9.3%	-3.6%	0.631µM*	?	7.0%	50.1µM*
CC(=O)n1c(Cl)c(NC(=O)CCl)c2ccccc21	?	12.4%	22.4µM*	?	1.5%	?

Assay outcomes deposited in PubChem by National Center for Advancing Translational Sciences (NCATS).
